Test results as given in the supplement of paper PMC10849652.
Targets with a hit are over-represented here; the source holds about 8,800 in all. About 0.5% of all pairs of compound and target were hits. Unmarked numbers belong to inactive results.

Key:
Assay in all cases: log2 fold change, soluble protein after heating vs DMSO (PISA); higher = thermal stabilisation; K562 lysate, 10 uM; active = over 0.2 and 3.5 SD of the protein, either way, in both replicates (recomputed)
[1] = compound: NCC(=O)Nc1ccc(-n2nc(C(F)(F)F)cc2-c2ccc3c(ccc4ccccc43)c2)cc1
Method in brief: (§1)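 Log-two fold change in thermal stability relative to solvent controls is reported from duplicates. For each sample, crude K562 extract from dounce-homogenised pellets in PBS pH 7.4 with 1 mM MgCl2, at 1 mg/mL protein, was treated with 10 μM compound for 30 min. Aliquots heated for 3 min across 48°C-58°C were pooled, brought to 0.5% NP-40 at 4°C and cleared at 21,000xg for 90 min. The supernatant was quantified by TMTpro 16plex LC-MS/MS with channel sums equalised.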

[2] = compound: O=C(CCCCCCC(=O)Nc1ccccc1)NO [vorinostat]
Method in brief: as §1

[3] = compound: O=C(O)c1ccc2c(c1)nc(Nc1cccc(Cl)c1)c1ccncc12 [silmitasertib]
Method in brief: as §1

[4] = compound: O=C1NC(=O)C(c2cnc3ccccn23)=C1c1cn2c3c(cc(F)cc13)CN(C(=O)N1CCCCC1)CC2
Method in brief: as §1

[5] = compound: c1cn2cc(-c3ccc4cn[nH]c4c3)nc(Nc3ccc(N4CCOCC4)cc3)c2n1 [entospletinib]
Method in brief: as §1

Sequence of UniProt O95248 (O95248 whole entry, looked up): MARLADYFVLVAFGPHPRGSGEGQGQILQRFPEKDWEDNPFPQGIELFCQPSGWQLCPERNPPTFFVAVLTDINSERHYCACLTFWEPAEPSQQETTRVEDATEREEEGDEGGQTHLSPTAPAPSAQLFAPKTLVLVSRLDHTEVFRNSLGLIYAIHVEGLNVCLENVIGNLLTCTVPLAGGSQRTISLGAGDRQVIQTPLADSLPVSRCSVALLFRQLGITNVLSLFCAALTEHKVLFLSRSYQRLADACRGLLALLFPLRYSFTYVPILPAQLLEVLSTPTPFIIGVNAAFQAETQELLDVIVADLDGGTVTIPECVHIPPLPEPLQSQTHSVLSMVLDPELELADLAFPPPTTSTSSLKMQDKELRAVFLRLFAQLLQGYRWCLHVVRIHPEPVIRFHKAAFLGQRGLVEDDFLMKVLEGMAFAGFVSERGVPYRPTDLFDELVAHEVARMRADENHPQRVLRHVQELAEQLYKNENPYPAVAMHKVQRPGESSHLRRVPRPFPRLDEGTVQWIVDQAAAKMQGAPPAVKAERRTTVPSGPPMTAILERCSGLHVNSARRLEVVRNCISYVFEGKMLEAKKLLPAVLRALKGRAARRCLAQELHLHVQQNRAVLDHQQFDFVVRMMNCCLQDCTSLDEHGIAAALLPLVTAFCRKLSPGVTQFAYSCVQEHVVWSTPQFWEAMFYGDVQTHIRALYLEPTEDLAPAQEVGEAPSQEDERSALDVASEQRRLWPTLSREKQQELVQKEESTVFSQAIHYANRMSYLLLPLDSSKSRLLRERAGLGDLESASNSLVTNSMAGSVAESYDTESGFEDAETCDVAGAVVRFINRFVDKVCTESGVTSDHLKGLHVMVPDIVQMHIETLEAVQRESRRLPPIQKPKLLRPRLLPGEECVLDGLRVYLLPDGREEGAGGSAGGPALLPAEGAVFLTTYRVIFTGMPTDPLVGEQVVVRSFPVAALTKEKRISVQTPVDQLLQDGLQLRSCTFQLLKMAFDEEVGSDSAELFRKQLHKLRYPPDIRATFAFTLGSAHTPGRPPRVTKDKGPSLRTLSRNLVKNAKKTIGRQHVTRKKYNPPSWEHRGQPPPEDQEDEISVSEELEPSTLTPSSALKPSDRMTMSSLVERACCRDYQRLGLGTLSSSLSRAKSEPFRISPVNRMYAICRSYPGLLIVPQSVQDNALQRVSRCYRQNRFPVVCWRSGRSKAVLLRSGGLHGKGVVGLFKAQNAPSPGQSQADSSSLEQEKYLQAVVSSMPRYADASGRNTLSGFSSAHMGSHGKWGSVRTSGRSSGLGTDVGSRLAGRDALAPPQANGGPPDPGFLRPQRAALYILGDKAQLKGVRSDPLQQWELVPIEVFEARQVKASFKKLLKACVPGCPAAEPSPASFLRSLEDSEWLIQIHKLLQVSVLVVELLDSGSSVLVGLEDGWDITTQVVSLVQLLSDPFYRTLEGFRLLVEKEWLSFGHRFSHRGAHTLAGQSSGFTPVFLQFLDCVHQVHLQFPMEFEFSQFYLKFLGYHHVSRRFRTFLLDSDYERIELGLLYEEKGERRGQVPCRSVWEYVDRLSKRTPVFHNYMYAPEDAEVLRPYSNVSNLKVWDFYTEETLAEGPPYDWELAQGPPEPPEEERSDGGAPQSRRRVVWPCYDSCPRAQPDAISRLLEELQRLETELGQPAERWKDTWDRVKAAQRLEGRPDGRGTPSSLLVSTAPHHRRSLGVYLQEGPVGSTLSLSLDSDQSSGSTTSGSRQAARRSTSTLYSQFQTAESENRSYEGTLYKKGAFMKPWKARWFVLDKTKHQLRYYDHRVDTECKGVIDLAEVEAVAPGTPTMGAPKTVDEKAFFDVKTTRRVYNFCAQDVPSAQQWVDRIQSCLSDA
Sequence of UniProt Q00765 (Q00765 whole entry, looked up): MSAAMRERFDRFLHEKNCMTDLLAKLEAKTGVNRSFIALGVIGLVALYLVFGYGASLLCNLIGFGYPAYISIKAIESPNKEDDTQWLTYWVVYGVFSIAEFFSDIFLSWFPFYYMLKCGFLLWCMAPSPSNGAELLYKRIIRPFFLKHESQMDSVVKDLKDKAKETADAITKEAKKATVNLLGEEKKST
Sequence of UniProt Q9BXT8 (Q9BXT8 whole entry, looked up): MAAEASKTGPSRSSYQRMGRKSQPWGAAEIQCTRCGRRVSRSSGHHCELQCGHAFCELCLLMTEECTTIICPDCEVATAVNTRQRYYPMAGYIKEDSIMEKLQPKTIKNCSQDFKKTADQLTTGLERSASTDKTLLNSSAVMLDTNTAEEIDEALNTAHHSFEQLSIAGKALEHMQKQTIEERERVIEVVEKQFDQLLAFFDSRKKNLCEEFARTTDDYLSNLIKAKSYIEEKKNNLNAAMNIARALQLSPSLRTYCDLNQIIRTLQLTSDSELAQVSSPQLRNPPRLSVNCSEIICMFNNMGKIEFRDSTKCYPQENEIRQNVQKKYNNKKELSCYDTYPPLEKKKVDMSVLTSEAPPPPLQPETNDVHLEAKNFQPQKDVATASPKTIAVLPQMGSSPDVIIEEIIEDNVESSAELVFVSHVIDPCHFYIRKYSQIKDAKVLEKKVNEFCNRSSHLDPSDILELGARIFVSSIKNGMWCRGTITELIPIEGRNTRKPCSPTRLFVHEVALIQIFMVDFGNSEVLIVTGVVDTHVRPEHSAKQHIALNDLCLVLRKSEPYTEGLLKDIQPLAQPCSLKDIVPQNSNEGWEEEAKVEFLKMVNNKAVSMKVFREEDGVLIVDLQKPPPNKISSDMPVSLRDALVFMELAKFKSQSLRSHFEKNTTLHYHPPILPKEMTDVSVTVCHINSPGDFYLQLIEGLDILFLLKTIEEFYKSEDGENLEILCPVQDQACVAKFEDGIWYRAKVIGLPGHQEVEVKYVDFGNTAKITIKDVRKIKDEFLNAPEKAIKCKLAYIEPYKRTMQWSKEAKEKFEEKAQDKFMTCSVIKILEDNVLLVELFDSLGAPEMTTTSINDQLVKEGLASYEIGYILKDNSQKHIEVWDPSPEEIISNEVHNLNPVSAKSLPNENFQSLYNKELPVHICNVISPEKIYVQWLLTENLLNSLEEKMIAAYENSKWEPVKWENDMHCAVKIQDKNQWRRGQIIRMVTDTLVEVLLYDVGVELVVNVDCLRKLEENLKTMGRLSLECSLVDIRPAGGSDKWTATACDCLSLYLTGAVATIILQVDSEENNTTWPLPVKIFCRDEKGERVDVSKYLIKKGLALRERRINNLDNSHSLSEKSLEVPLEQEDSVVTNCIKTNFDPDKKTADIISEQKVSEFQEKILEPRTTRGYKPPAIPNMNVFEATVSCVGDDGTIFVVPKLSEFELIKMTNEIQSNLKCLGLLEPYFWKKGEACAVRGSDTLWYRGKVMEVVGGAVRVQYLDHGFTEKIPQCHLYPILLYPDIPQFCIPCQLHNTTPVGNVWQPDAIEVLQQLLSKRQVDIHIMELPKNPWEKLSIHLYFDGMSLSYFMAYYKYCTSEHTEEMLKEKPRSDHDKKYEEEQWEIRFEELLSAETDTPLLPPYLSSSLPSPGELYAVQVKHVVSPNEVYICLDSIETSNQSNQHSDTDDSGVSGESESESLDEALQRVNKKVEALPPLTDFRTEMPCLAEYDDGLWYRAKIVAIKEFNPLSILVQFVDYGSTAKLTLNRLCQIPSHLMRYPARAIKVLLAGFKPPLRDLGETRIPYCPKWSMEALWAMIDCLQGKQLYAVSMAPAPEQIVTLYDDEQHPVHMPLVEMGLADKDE
Sequence of UniProt O75150 (O75150 whole entry, looked up): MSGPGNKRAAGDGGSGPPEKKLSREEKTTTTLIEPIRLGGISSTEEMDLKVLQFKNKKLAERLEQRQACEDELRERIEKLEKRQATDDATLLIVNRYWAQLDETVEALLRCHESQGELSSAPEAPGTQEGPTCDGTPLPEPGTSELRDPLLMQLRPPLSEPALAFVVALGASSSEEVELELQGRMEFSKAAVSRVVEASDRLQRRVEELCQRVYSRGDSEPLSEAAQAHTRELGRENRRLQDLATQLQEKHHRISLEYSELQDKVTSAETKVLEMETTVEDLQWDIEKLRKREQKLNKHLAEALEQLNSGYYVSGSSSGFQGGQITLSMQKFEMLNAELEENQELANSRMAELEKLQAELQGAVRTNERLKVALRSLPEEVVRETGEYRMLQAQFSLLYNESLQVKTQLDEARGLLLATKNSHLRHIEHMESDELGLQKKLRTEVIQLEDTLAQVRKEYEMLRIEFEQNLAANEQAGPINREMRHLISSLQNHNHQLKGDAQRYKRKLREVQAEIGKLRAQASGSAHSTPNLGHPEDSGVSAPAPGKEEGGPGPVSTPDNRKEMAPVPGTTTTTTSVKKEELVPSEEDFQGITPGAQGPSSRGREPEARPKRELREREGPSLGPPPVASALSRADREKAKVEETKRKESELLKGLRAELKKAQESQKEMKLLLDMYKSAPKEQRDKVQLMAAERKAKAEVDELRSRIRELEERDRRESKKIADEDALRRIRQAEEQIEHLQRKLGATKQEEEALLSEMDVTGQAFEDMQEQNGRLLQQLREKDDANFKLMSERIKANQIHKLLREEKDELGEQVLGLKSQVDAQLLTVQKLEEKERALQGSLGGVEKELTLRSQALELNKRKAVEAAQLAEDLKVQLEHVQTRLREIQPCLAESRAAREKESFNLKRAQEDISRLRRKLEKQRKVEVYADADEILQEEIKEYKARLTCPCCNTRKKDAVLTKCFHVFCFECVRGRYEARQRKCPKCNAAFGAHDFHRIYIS
Sequence of UniProt Q9Y225 (Q9Y225 whole entry, looked up): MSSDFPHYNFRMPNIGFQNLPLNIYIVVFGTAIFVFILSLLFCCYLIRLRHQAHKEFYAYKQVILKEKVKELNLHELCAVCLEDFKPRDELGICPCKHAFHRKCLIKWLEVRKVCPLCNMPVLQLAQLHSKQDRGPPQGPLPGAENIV
Sequence of UniProt Q7L0Q8 (Q7L0Q8 whole entry, looked up): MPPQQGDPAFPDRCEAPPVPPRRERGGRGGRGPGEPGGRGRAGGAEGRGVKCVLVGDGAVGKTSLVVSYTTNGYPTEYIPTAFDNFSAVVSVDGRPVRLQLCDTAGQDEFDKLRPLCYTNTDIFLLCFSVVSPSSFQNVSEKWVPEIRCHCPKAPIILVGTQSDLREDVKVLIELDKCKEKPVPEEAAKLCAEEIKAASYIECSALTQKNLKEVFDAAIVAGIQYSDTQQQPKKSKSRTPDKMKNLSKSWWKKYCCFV

Target	log2 fold change [1]	log2 fold change [2]	log2 fold change [3]	log2 fold change [4]	log2 fold change [5]
SBF1 isoform 4 (UniProt O95248)	0.013	-0.377 (active)	-0.046	0.056	0.005
RHOU (UniProt Q7L0Q8)	0.019	-0.116	0.058	-0.039	0.024
SAP30 (UniProt O75446)	0.001			-0.024	-0.022
RNF17 (UniProt Q9BXT8)		-0.016	-0.021	-0.106	0.107
REEP5 (UniProt Q00765)	-0.034	0.001	-0.025	0.02	0.015
SCAF1 (UniProt Q9H7N4)	-0.172	-0.076	0.042	-0.04	0.025
RNPC3 (UniProt Q96LT9)		-0.488 (active)	0.145	0.036	
RNF40 (UniProt O75150)	0.015	-0.237 (active)	0.032	-0.007	-0.022
RNF24 isoform 2 (UniProt Q9Y225)		0.918 (active)	-0.117	0.016	
RHBDD1 (UniProt Q8TEB9)	-0.162				0.036
